This note sets out measurements from PubChem BioAssay (NCATS).

Unmarked numbers belong to inactive results. Results filed as inconclusive are left out. Activity calls are given as the source filed them. Unless noted, calls come from the whole dose curve; as a rule, active = well fitted curve in either direction with a large enough effect (not every such curve was filed as active); inconclusive = small, poorly fitted or top-dose-only effect, or another doubt; inactive = flat fitted curve, though single readings scatter.

Test [1] in a line: AP1 Signaling Pathway (AID 357). Note: % is set by controls: 0 for no effect and ±100 for the full control effect. The settings on record: ME-180 AP-1-bla reporter, EGF-induced, beta-lactamase ratio, 5 h; at 17.2 µM (top of the series) unless noted. Summed up: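 Cells are seeded overnight, exposed to compound titrations and an EC50 level of EGF for 5 hours at 37 °C, then loaded with CCF4 dye for 2.5 hours. Beta-lactamase activity under the AP-1 element is read as a blue/green ratio.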

A short description of test [2]: NFAT Signaling Pathway (AID 444).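 Note: carbachol stimulus at about its EC50 of 1 µM final; % is set by controls: 0 for no effect and ±100 for the full control effect.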 Conditions: Jurkat NFAT-bla M1, carbachol, beta-lactamase ratio, 5 h; at 17.2 µM (top of the series) unless noted. Summed up: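 Read-out: CCF4 FRET ratio (460 nm/530 nm) after 1 h RT dye loading, used for %activity and AC50 from titration series. Cells: Jurkat NFAT-β-lactamase/M1 line, treated with compound plus 1 uM carbachol for 5 h, 37 °C.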

Test [3] is described as follows: Stat Signaling Pathway (AID 446).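 Note: ME-180 cervical cancer cells given 40 pM IL-6 alongside compound; SIE-controlled beta-lactamase reporter measured as 460/530 nm FRET emission ratio; % is set by controls: 0 for no effect and ±100 for the full control effect.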 Conditions: ME-180 SIE beta-lactamase reporter, IL-6 stimulated, 5 h; at 17.2 µM (top of the series) unless noted. Summed up: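 Screening format detects activators and inhibitors alike: ME-180 SIE-bla cells stimulated at 40 pM IL-6 for 5 hrs with compound, then dual-emission beta-lactamase read at 405 nm excitation.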
Test [4] concerns the target Glucocorticoid receptor (Homo sapiens) (UniProt P04150). The test is described as follows: GR-GFP Redistribution (AID 450;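 active = compounds whose dose series gives a full or clear partial fitted curve of increased nuclear translocation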; note: potency is the fitted concentration of half-maximal effect).
Test [5] can be described thus: qHTS Assay for Identification of Small Molecule Agonists for Hypoxia Response Element Signaling Pathway (AID 914; active = well fitted activation curve with a large enough effect in the signal ratio, with a control signal flat, not every such curve was filed as active; the % refers to the signal ratio; note: potency is the fitted concentration of half-maximal effect; for activation: % of control where 0% means no effect). The settings on record: ME-180 HRE-bla reporter, beta-lactamase ratio, CoCl2, 17 h; activation: hits give high values. Put shortly: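 ME-180 cells carrying an HRE-driven beta-lactamase reporter were treated with compounds in a titration series plus an EC50 level of CoCl2 for 17 h at 37 degrees Celsius; CCF4 readout as the 460nm/530nm ratio gave AC50 values.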
(In general: Quantitative high-throughput screening tests each substance at several concentrations.)

Test [6] addresses Mitogen-activated protein kinase 10 (Mus musculus) (UniProt Q61831). In words: JNK3 AlphaScreen Assay (AID 530).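 Note: kinase came from lysate of stimulated human HepG2 cells; signal reports phosphorylation of biotinylated GST-cJun 1-79 at Ser73 with 10 µM ATP; % is set by controls: 0 for no effect and ±100 for the full control effect.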 Put shortly:
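Room-temperature AlphaScreen kinase assay; pre-activated HepG2 lysate as JNK3 source, biotin-GST-cJun(1-79) substrate, 10 uM ATP, compound 15 min preincubation.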

Test [7] addresses 3',5'-cyclic-AMP phosphodiesterase 4B (Homo sapiens) (UniProt Q07343). In words: qHTS Assay for Inhibitors of PDE-IV (AID 607; active = well fitted activation curve with a large enough effect in the main read-out, with a control signal flat, not every such curve was filed as active; note: % of control where 0% means no effect). Summed up: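 The readout is membrane depolarisation from a cAMP-sensing CNG channel, detected with a potential dye at ex 535/em 590. Cells were HEK293-derived (endogenous PDE-IV) at 1000 cells/well, titrated up to 22.9 uM final.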
The target of test [8] is Glucocorticoid receptor (Homo sapiens) (UniProt P04150). In words: qHTS assay for small molecule agonists of glucocorticoid receptor signaling (AID 588532; active = well fitted curve in the direction sought with a large enough effect in the signal ratio, with a control signal flat; the % refers to the signal ratio;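 note: 100% = dexamethasone at 0.1 µM and 0% = DMSO only wells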). The settings on record: HeLa MMTV-bla, beta-lactamase ratio, agonist, 18 h; hits give high values; percent of dexamethasone control, DMSO zero. Put shortly:
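Agonist-mode qHTS: GRE-driven beta-lactamase in HeLa cells exposed 18 h to titrated compounds (up to 92 uM), then CCF4 ratio read after 2 h at RT; Hill-fitted EC50, efficacy relative to 0.1 uM dexamethasone.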

Test [9] shares this target. In words: qHTS assay for small molecule antagonists of glucocorticoid receptor signaling (AID 588533; active = well fitted inhibition curve with a large enough effect in the signal ratio, with a control signal flat, not every such curve was filed as active; the % refers to the signal ratio). Summed up: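 Antagonist-mode qHTS: compound titrations added to GRE-bla HeLa cells, then dexamethasone 2 nM final; 18 h, 37 C. CCF4 FRET fluorescence normalized to dexamethasone and DMSO; IC50 from Hill fit.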
In test [10] the target is Peroxisome proliferator-activated receptor gamma (Homo sapiens) (UniProt P37231). In words: qHTS assay for small molecule antagonists of peroxisome proliferator-activated receptor gamma signaling (AID 588537; active = well fitted inhibition curve with a large enough effect in the signal ratio, with a control signal flat, not every such curve was filed as active; the % refers to the signal ratio;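 note: reporter cells co-stimulated with 50 nM rosiglitazone agonist during compound treatment; % of control where 0% means no effect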). Summed up: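 Inhibitors of agonist-stimulated UAS-bla reporter activity were sought in HEK293 cells; rosiglitazone (50 nM) defined full signal and DMSO baseline. Curves fitted to Hill model gave IC50 and efficacy.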
Chain of Peroxisome proliferator-activated receptor gamma (Homo sapiens) (P37231 whole entry, looked up): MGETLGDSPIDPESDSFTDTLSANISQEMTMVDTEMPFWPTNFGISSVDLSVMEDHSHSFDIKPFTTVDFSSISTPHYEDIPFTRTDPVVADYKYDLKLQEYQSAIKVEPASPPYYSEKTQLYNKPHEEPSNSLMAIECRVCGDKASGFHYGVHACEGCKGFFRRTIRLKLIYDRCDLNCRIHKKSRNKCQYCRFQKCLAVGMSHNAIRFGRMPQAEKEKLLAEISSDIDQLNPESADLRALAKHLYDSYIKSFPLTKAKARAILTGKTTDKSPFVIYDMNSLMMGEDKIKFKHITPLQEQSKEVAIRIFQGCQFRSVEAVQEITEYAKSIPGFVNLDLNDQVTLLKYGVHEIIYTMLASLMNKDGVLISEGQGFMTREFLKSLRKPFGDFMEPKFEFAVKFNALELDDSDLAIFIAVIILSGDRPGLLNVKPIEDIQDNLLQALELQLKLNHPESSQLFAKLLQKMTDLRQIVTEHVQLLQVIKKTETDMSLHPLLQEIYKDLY

Test [11] can be described thus: qHTS assay for small molecule agonists of the antioxidant response element (ARE) signaling pathway (AID 651741; active = well fitted activation curve with a large enough effect in the signal ratio; the % refers to the signal ratio; note: potency is the fitted concentration of half-maximal effect). Summed up: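 Seeding 2,000 ARE-bla HepG2 cells per well preceded a 5 h incubation at 37 C/5% CO2 and a 16 h compound exposure at 37 C. Beta-lactamase reporter activity was then quantified by fluorescence after 2 h with LiveBLAzer B/G FRET substrate.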
Test [12] addresses Peroxisome proliferator-activated receptor alpha (Homo sapiens) (UniProt Q07869). In words: qHTS assay for small molecule agonists of the peroxisome proliferator-activated receptor alpha (PPARalpha) signaling pathway (AID 651778; active = well fitted curve in the direction sought with a large enough effect; an effect the other way counts as inactive or inconclusive; note: % of control where 0% means no effect). The settings on record: PathHunter PPARalpha complementation, chemiluminescence, 6 h; max response: hits give high values. Summed up:
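Chemiluminescence from complemented enzyme reported PPARalpha activation in cells after 6 hr of compound treatment at 37 C. The detection reagent was incubated for 60 min at room temperature, and compounds were scored as agonists.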

Test [13] is described as follows: qHTS assay for small molecule agonists of the antioxidant response element (ARE) signaling pathway measured by Nrf2-dependant transcriptional activity - cell viability counter screen (AID 720653; active = well fitted curve in the direction sought with a large enough effect in the repeat runs; an effect the other way counts as inactive or inconclusive; note: % is set by controls: 0 for no effect and ±100 for the full control effect). The settings on record: ARE-bla HepG2 viability, CellTiter-Glo ATP luminescence, 16 h; max response: hits give low values. Summed up:
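Cytotoxicity counter screen: intracellular ATP quantified by CellTiter-Glo luminescence in the same ARE-bla HepG2 plates, after 16 h compound exposure and a 2 h beta-lactamase substrate step.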

Test [14] can be described thus: qHTS assay for cell viability of HEK293 cells (AID 743288; active = well fitted curve in the direction sought with a large enough effect; an effect the other way counts as inactive or inconclusive; note: % is set by controls: 0 for no effect and ±100 for the full control effect; nearly all actives have a fitted effect of over 50% in size). The settings on record: ATP luminescence (CellTiter-Glo), 18 h; max response: hits give low values. Put shortly: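 Parental HEK293 cells were seeded at 2,000 cells/well, rested at least 5 h at 37 C, then exposed to compounds in DMSO for 18 h at 37 C. Viability was read as ATP-dependent luciferase luminescence after 30 min at room temperature.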

Test [15] is described as follows: qHTS assay for cell viability of the p53RE-bla HCT-116 cell line (AID 743292; active = well fitted curve in the direction sought with a large enough effect; an effect the other way counts as inactive or inconclusive; note: % is set by controls: 0 for no effect and ±100 for the full control effect; nearly all actives have a fitted effect of over 55% in size). Summed up:
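CellSensor p53RE-bla HCT-116 cells, 4,000/well, preincubated 5 h at 37 C, then exposed to compounds in DMSO for 16 h at 37 C. Viability read as CellTiter-Glo luminescence (intracellular ATP) after 30 min at room temperature.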

Test [16] addresses Nuclear receptor subfamily 1 group I member 2 (Rattus norvegicus) (UniProt Q9R1A7). The test is described as follows: qHTS assay for small molecule activators of the rat pregnane X receptor (rPXR) signaling pathway (AID 651751; call rule not given here; note: 0% is about no effect). The settings on record: rPXR reporter cells, luciferase (One-Glo), 24 h.

Chain of Glucocorticoid receptor (Homo sapiens) (P04150 whole entry, looked up): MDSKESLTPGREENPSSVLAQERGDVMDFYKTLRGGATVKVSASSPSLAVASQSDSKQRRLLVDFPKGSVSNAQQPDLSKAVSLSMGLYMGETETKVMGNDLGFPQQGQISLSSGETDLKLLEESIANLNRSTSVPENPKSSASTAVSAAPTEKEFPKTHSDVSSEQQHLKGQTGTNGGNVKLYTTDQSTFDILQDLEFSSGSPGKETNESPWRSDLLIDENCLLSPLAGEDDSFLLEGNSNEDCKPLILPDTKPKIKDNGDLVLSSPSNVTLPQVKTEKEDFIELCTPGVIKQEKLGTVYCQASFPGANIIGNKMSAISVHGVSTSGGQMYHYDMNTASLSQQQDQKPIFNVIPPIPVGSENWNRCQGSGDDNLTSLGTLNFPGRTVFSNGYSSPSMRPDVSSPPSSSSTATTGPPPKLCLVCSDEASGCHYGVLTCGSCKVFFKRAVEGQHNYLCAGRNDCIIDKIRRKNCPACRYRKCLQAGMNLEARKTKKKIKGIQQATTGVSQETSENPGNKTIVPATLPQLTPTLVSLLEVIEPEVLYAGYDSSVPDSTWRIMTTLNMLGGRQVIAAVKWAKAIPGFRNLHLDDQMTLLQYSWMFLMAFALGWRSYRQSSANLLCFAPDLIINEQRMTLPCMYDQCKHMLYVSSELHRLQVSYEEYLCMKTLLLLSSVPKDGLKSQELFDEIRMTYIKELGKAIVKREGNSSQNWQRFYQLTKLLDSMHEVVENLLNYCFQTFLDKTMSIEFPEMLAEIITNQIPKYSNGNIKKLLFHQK
Chain of Nuclear receptor subfamily 1 group I member 2 (Rattus norvegicus) (Q9R1A7 whole entry, looked up): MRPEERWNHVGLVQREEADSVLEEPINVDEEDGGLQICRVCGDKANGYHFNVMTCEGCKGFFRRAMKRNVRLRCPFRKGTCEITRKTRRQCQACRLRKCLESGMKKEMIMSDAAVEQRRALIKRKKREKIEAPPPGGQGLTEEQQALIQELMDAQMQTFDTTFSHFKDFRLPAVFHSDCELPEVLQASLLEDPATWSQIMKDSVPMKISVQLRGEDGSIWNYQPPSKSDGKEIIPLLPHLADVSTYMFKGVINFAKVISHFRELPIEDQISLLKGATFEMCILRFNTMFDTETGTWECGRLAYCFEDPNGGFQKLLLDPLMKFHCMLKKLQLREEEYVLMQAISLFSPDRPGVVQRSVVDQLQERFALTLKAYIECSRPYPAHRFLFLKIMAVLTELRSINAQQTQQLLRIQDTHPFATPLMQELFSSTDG
Chain of 3',5'-cyclic-AMP phosphodiesterase 4B (Homo sapiens) (Q07343 whole entry, looked up): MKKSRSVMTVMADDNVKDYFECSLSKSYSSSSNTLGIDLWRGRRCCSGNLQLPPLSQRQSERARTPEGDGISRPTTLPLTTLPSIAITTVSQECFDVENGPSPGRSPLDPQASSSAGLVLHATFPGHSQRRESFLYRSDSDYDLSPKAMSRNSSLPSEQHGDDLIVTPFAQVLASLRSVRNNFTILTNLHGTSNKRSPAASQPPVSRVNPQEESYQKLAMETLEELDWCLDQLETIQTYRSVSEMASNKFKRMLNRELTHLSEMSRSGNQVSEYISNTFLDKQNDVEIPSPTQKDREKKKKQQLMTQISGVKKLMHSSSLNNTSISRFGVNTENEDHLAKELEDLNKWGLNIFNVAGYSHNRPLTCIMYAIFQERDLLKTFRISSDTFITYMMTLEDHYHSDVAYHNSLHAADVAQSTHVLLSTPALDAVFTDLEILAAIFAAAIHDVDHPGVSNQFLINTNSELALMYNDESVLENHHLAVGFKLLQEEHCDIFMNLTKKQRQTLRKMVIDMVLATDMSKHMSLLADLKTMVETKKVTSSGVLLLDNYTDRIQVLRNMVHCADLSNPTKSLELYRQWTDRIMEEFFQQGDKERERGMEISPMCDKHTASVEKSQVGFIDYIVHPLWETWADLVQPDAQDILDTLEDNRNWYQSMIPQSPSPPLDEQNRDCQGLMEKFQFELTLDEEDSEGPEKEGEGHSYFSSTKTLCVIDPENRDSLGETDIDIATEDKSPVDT
Chain of Peroxisome proliferator-activated receptor alpha (Homo sapiens) (Q07869 whole entry, looked up): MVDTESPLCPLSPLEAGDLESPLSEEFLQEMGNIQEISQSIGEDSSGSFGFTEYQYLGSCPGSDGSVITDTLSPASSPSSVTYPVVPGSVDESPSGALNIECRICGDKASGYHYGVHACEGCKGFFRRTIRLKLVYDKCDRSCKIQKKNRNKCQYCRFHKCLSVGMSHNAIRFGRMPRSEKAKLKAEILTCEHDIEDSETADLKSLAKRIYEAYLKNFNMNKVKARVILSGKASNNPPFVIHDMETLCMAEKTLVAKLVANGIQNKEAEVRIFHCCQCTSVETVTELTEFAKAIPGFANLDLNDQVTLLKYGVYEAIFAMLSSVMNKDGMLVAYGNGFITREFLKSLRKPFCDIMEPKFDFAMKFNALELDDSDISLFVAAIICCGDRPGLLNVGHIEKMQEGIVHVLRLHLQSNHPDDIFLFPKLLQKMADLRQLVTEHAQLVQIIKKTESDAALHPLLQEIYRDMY

As for `COc1ccc(C(=O)OC(C)CN2CCN(C)CC2)cc1OC` (centres undefined), the activity change, negative = inhibition was 4.78% in test [1] and -6.37% in [2]. Besides, the activity, negative = inhibition in [3] is 11.6%. Also, the Potency in test [4] was above 20.6 µM. In addition, the activation in test [5] was 7.74%.
The matching figures for `Cc1nn(C)cc1C1C2=C(CC(C)(C)CC2=O)OC2=C1C(=O)CC(C)(C)C2`: 3.4%, -23.9%, 4.21%, above 20.6 µM and 1.79%.
On to `C=C(C)CN(CC)CCC(=O)Nc1ccc(OC)cc1OC`, for which the activity change, negative = inhibition in test [1] is -7.43%; in [2], 3.18%. The activity, negative = inhibition in test [3] is 6.14%. The Potency in [4] was above 20.6 µM. Further, the activation in [5] is -8.71%.
The matching figures for `CN(C)c1ccc(C=Nc2cnn(C)c2C(N)=O)cc1`: -9.71%, 2.44%, -12.3%, above 20.6 µM and -1.16%.
The matching figures for `CCC(=O)N(Cc1cccs1)C1CCOC(C)(C)C1` (centres undefined): -6.24%, -16.2%, -2.05%, above 20.6 µM and -1.46%.
The matching figures for `O=C(NCc1cccnc1)c1ccc(=O)oc1`: 10.5%, -0.473%, 0.949%, above 20.6 µM and 10.6%.
Take `CCSC(SCC)[C@H](O)[C@@H](O)[C@H](O)[C@H](O)CO`: the activity change, negative = inhibition in test [1] is -0.356%; in [2] it was 8.22%. The activity, negative = inhibition in test [3] is 10.1%. Besides, the Potency in [4] was above 20.6 µM. The activation in test [5] is 9.48%.
Consider `CCCCOc1nc2ccccc2nc1C(C#N)C(=O)NC1CCCCC1` (centres undefined), for which the activity change, negative = inhibition in test [1] is 8.43%; in [2], -13.6%. For the same molecule, the activity, negative = inhibition in test [3] is 25.7%. Also, the figures for the Potency in test [4] and in test [5] were above 20.6 µM and 12.6 µM (active), respectively.
Consider `COc1cc(NC2=CC(=O)CC(C)(C)C2)cc(OC)c1OC`, for which the activity change, negative = inhibition is 7.47% in test [1] and -11.1% in [2]. The activity, negative = inhibition in [3] is 15.1%. Further, the Potency in [4] is above 20.6 µM. Also, the activation in [5] was -12.9%.
`CCc1nc(NCC2CCCO2)c(C#N)c2c1COC(C)(C)C2` (centres undefined): the figures for the activity change, negative = inhibition in test [1] and in [2] were -25.1% and -16.2%, respectively. Moreover, the activity, negative = inhibition in test [3] was -2.2%. In addition, the Potency in test [4] is above 20.6 µM. Besides, the activation in test [5] was -11.3%.
The matching figures for `Cn1c(=O)c2c(nc(Oc3ccc4c(c3)OCO4)n2Cc2ccc(F)cc2)n(C)c1=O`: 28.8%, 2.74%, 6.83%, above 20.6 µM and -23.2%.
For `COc1cc(C)cc2c(-c3c(O)cc(O)c4c3C[C@H](C)N[C@@H]4C)cc(-c3cc(-c4c(O)cc(O)c5c4C[C@H](C)N[C@@H]5C)c4cc(C)cc(OC)c4c3O)c(O)c12`, the activity change, negative = inhibition in test [1] is 6.28% [at 7.69 µM]; in [2] it was 9.14% [at 7.69 µM]; in [6], -9.73% [at 11.4 µM]. Further, the activity, negative = inhibition in [3] was 5.82% [at 7.69 µM]. Also, in test [4], the Potency is above 46 µM. For the same molecule, the Potency result in test [7] is “inactive”.
Consider `CCOc1ccc(/C(O)=C2/C(=O)C(=O)N(CCN(C)C)C2c2ccccc2)cc1Cl` (centres undefined), for which the figures for the activity change, negative = inhibition in test [1] and in test [2] were 8.45% and 1.62%, respectively. The activity, negative = inhibition in test [3] is 7.84%. For the same molecule, the Potency in test [4] is above 20.6 µM. Besides, the activation in [5] is 2.13%.
On to `CCCCOC(=O)Nc1ccc(S(=O)(=O)Nc2nc(C)cc(C)n2)cc1`, for which the activity change, negative = inhibition was -5.25% in [1] and -8.58% in test [2]. The activity, negative = inhibition in [3] is -5.4%. The Potency in [4] was above 20.6 µM. Also, the activation in test [5] is -6.31%.
The matching figures for `COc1ccccc1NC(=O)Nc1nnc(C(C)C)s1`: -4.89%, 20.9%, -3.37%, above 20.6 µM and 10.4%.
As for `O=c1oc2cc(O)ccc2c2oc3cc(O)ccc3c12`, the activity change, negative = inhibition in [1] is 5.61%; in [2], 3.33%. Also, the activity, negative = inhibition in test [3] is -5.07%. Further, the Potency in [4] was above 20.6 µM; in test [11] it was 54.5 µM (active). In addition, in [8], the activation was -5.79%. The Potency result in [9], in test [10] and in test [15] was “inactive” in each case. The max response was -1.88% in [12], -3.33% in test [13], -9.05% in test [14] and 3.73% in [16].
With `CCOc1ccc(-c2nnc3sc(-c4ccccc4OC)nn23)cc1`, the activity change, negative = inhibition in [1] is 18%; in test [2] it was -19.8%. For the same molecule, in [3], the activity, negative = inhibition was 5.75%. Also, the Potency in test [4] is above 20.6 µM. Also, the activation in [5] is -10.9%.
Consider `CCCCOc1ccccc1C(=O)NCCCCCC(=O)O`, for which the activity change, negative = inhibition is 10.2% in [1] and 11.6% in test [2]. In test [3], the activity, negative = inhibition is 2.29%. Moreover, the Potency in test [4] was above 20.6 µM. The activation in [5] is 8%.
The matching figures for `CCOC(=O)C(CC(=O)O)N1CCCCC1` (centres undefined): 4.69%, 10.9%, 3.36%, above 20.6 µM and 11.2%.
Turning to `Cn1c2c(c(=O)n(C)c1=O)C(NC(=O)C(C)(C)C)(C(F)(F)F)C(=O)N2` (centres undefined), the activity change, negative = inhibition is -5.62% in test [1] and -2.4% in test [2]. Moreover, the activity, negative = inhibition in [3] is 6.52%. Moreover, the Potency in test [4] is above 20.6 µM. Further, the activation in [5] is 8.6%.
As to `CC1(C)CC(=O)c2cc(C(=O)N3CCCC(C)(C)C3)c(=O)n(-c3ccccc3)c2C1`, the activity change, negative = inhibition in test [1] is 8.53%; in test [2], -0.00696%. Moreover, the activity, negative = inhibition in [3] was -7.18%. Further, the results for the Potency in [4] and in test [5] were above 20.6 µM and 3.98 µM (active), respectively.
On to `CCN(CC)Cc1c(O)ccc2c(C)c(CC(=O)OC)c(=O)oc12`, for which the activity change, negative = inhibition in [1] is 14.2%; in test [2] it was 25.4%. In test [3], the activity, negative = inhibition was 8.46%. Besides, the figures for the Potency in [4] and in test [5] were above 20.6 µM and 10 µM (active), respectively.
